In all, about 4,500 sequences were measured (“median log2 fold change of GCK-ALFA target abundance (FLAG IP / Myc IP barcode read proportion)”: median about 0.078, lowest 2% from about -0.6 on). This excerpt belongs to a sample that is enriched for the lowest values.
B1: GBRAP_160_4321 (protein)
chain: SALMEELKKEIEEIAEEAKELIEGESPEQRRTIVKVALGEILLLAIENPEISDELEDKIAEIADAAEAELDANPDLSEEEVKELLEKAVKEILELIEKEE
B2: GBRAP_160_3995 (protein)
chain: SEKKKKLLEKIKEILEETYELMKGESPEERLAIARVAAGDILLELFESELVSDETEEKIDEVLDEFVATVEANPDMSDEELKELLEETLEKIEKIIEENS
B3: GBRAP_160_4762 (protein)
chain: KEELKKLKEEIEEIFKEHIELLKEVPKEKAVTVVEGAMGEVLMLAFSSEAVSDELEEKIGEIMDEAVERAKENKDAPVEVHIKILEEAREKILELIEEEI
B4: GBRAP_52_6056 (protein)
chain: MEARIEALARAIAAAIAAGDLDAALALLREAIATLTPEEIRRTLQLAARLVAGLGEEAHERFVELLDEAHELMIEAGISEEEADIIVGDAEAALARAVAA
B5: GBRAP_117_2594 (protein)
chain: SATLEEVRKRVEELVERIRKALEEMKTLSEEERKRLREELLEEATKEVKEMLKLTDAETVEEFFAEALADLSPEERVEAYIIFEEALADAEDELKEEEEA
B6: GBRAP_128_3594 (protein)
chain: SVEEVRAYVREALAAMKEADAETRREIADALMERLLTLSDEEQRAAFETIEELLPELSAEDLDILADALREHRPRFSPEGANLAADVEVEALNEREELEE
B7: GBRAP_80_6786 (protein)
chain: MEEEIEKLIEEIEKKNPEVAKIIKEIVELLKEIGVPLEIIKEIVEVFLDALSLPKETQLKIAKEVLEEAKELSEYKDEFSPEDIGRMVLAEALTLVELAK
B8: GBRAP_83_6928 (protein)
chain: KEKIVVAANDDNIDEAFEAAIDLQKNEGYEVDVEVIITKEGFPKLKKAFEKMAKAGWNGTLDILAVGATKEEVEKLKAELEAIAKKYGVNVKINVTQVEP
B9: GBRAP_160_4685 (protein)
chain: SEKVEEAEEFLEEEFAEVVELFDEVTREELAAFVRVAFGEIILELEELGLLTDEVAEVIDEEEERIVDAILNDPNITKEEFAALLEEAAEEIVEELEEEA
B10: GBRAP_184_5239 (protein)
chain: MVLERTIKAENEEELREKMKEVMEEAEKKGAKVRLLIEVEKLTREKAETLAEMIKEMAAKGLLELVGVVSSEPISEEIVDLLVEAADEAGVKLVIAEPEI
B11: GBRAP_52_6331 (protein)
chain: SHEEVEKMAEELYKAIVAGKEEEAKKLAEEMVETLSSEEILEAARIVAERVAKEGDEVKVRAAEVFEYLAELVEEKRGDERTAAEILGIYATTLYAAEQA
B12: GBRAP_11_2762 (protein)
chain: MKEKYERLAELAERAAELVDRLLAEGVDDAELLAELERLLRELREETKKIGDKALEKDVEIAEELFRALQADPANAEAYARELRAQLRVLAGQYLLLAEE
B13: GBRAP_35_5533 (protein)
chain: NSDEEIAEMLLNTMEALVDALPDVSPEQQLALARHLIRLAEDFLELKTKSAELIKRLIEVLERAIELIKKSSLPPEQQEELIRELEELRERAKELLKEVE
B14: GBRAP_128_3244 (protein)
chain: SQEELLEEAKKLVDEIVEADVEEAKELTKKLIELMKKLNKESREEVADYLIEKLKELSAEKLEAVADTLRENRPKLDDYTAALVAGVEIEALELALEQEE
B15: GBRAP_128_3242 (protein)
chain: SQEELLEEAKKLIEEIVKADVETAKKLTEKLIELLKKLNDEAREEVAEYLEKELEKLSAEKLEAVADTLRENRPKLDPYTAALVAGVEIDALELALEKEE
B16: GBRAP_184_5275 (protein)
chain: KVIHVDIVAETGEEAIKEVKKAAEKAKKEGAKLKINILLENSSVEETIKLFELLKKLKEEGIIEDAVVGIENEKTEEEIDTLLKAADEAGVKLVLAISDE
B17: GBRAP_80_6828 (protein)
chain: AEKELEAVIKELAEVDPEIAKLVEEAIEIAKELGVPLEVLLRFAKAILELAKVDKEKALELVKELLEELKKAKEEGNRDEAIALLYDAESEALLAVEELE
B18: GBRAP_52_6260 (protein)
chain: MRERLRALVEEILELVKAGRLEEARALATELAETFNEEELEIFIEEAAELARRSSKEEVEDLIRMAELVAEALEEAGRPEELVSLFEARVYGAIYETEKR
B19: GBRAP_160_4430 (protein)
chain: AEKLEKAKKEIDALFAEALEMMKGQTAEQRIVVLRVTEGEVKLELEELGLLTDEVDAVIDATFAAIIAHVAAHPDITDAELAALLDAAAATIKAELDKAA
B20: GBRAP_83_6937 (protein)
chain: KEKITVVANDDNIEKSFEIAEDLHKEEGYEVDIDVIITKESIEKLLKEVEKLFKKGVNADLHISLLGVTEEEAEELKKKLEEMAKKYGVNANITVEAIEL
B21: GBRAP_125_3132 (protein)
chain: HMEEILENLAIVAKALGLSDDDVEEAVKIAEKHGVKGTMYAILAALGYDEVADLVEKITEEEAIEVVKEVAEKIKKDPSLTPEEVVELIKKLLKEKIAAK
B22: GBRAP_125_3134 (protein)
chain: GMAEDLEDLAIVARALGFSDDDVAEAVAIAAKHGFKGTLYAIMAALGYDEVADLVEKITEEEAIEVIREVAAEIRADPSLTPEEVVELIKKRLEEVIAKK
B23: GBRAP_125_3133 (protein)
chain: MTEEILEDLAIVARALGFSDDDVEEAVEIARKHGVKGTLYAIMLALGYEEVADLVEKITEEEAIEVLREVAARIREDPSLTPEEVVALIKELLKEKIAKK
B24: GBRAP_52_5954 (protein)
chain: AAARIQAQVDRLAALVRAGDLDAARALARELAETLDEEELRAFAAAVAAAVAAAPADELDAAFRLAEIVADELEREGRDEELAGDLLAAAAAALYAKEQA
B25: GBRAP_52_5929 (protein)
chain: MREEARELAERVLEAAEAGDEERLRELLREIVEELDDEEIELVIDELAELTIERGPEYYDLFADIMDLLEDEVEKAGRDVERVQYAIARAAGRMYDALQA
B26: GBRAP_137_3627 (protein)
chain: ATVTIELRRYEDVVEITITLDDPEKAEAAAELVEDVAHEEGALAVSIELEEDGTLVVEVWVPRDKAEALLARLVERLTTELGATVVIRDLDTGEVRVVTP
B27: GBRAP_184_5122 (protein)
chain: DVVHRAVEGEKAEELIAASRAVVEEAAAAGKRLHLSVFAKNMSVEEIIEVIKAMGELKARYPQVSVTVDVLDELSEEEIDKVLKAADEAGVRVVIAIPEE
B28: GBRAP_11_2857 (protein)
chain: KKEKLKEAAELARKAAEALEKLLKEGVDDKELQKKIEELLKKLLELVKEYGDPDLIKLAEIALENFQKAKKDPKNAEKYIKEALAAVRVLEGNLLLEIDE
B29: GBRAP_9_7127 (protein)
chain: KKELVEKLKEVVEEMIEDISKVVPEVTEEMKEEFLKKVEELEKEALEDESLTPEEIKEKFKELVEEIKEEVKKIVDEELKKLVEAIALTALEEIDEIVEE

What follows are binders tested against GABARAP, O95166 (assay: median log2 fold change of GCK-ALFA target abundance (FLAG IP / Myc IP barcode read proportion) (log2 ratio); each designed protein is fused to an ALFA-tag nanobody in HEK293 cells to bring the named protein to FLAG-tagged glucokinase (GCK); Myc marks an untargeted standard; higher = target protein stabilised (more abundant)). Conditions: target protein: 3xFLAG-MCP-GCK-ALFA reporter; HEK293 landing pad (RPLP).
Method in brief: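 Binders fused to an ALFA nanobody were recombined as a library into HEK293 landing-pad cells, which were induced with 2 μg mL^−1 doxycycline and then transfected to express a FLAG-tagged target and a Myc-tagged standard. After 48 h, circular RNA barcodes recovered by anti-FLAG and anti-Myc immunoprecipitation of lysates were reverse transcribed, amplified and sequenced. Each binder's target abundance is the median log2 ratio of FLAG to Myc barcode read proportions, from barcodes present at ≥10^−7 in both replicates, binders carrying ≥3 barcodes per replicate, a 10^−6 pseudocount and pooled replicates.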

Chain of GABARAP, O95166 (O95166 whole entry, the tested form may be a part): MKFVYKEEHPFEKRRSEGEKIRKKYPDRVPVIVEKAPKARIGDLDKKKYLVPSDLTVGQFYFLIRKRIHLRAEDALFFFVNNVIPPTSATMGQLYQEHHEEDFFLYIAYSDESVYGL

Binder	median log2 fold change
B1	-0.0253
B2	-0.00842
B3	0.0708
B4	-0.851
B5	0.152
B6	-0.0656
B7	-0.00858
B8	0.0213
B9	-0.679
B10	0.163
B11	0.372
B12	0.183
B13	-0.115
B14	-0.658
B15	-0.0414
B16	-0.234
B17	0.0224
B18	-0.0461
B19	0.0561
B20	0.224
B21	-0.0148
B22	-0.575
B23	-0.744
B24	-0.0538
B25	-0.453
B26	-0.0361
B27	0.0426
B28	0.0648
B29	0.275

From the supplement of paper PMC12632987
